# Inconclusive results are not listed. Active and inactive are the calls of the source. How the source made its calls: active means hit-call score of the fitted dose curve at least 0.9, where 1 is the maximum; inconclusive means response in the unintended direction; inactive means score below 0.9.
# Legend:
# [1] = system: guinea pig Histamine Receptor (H2), gene 100729734; assay: NVS_GPCR_gH2: NovaScreen (NVS) G Protein-Coupled Receptor Assay for guinea pig Histamine Receptor (H2) (AID 2283342)
# Procedure, shortened: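 Radioligand displacement on guinea pig striatal membranes, 1 h after dosing, filter-based scintillation counting; loss of signal versus DMSO. Single-point screen at 25 uM in duplicate, then concentration-response up to 50 uM.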
# [2] = target: human Constitutive Androstane Receptor (CAR), NR1I3 (gene 9970) (UniProt Q14994); assay: NVS_NR_hCAR_Antagonist: NovaScreen (NVS) Nuclear Receptor Binding Assay for human Constitutive Androstane Receptor Antagonism (CAR) (AID 2283344)
# human Constitutive Androstane Receptor (CAR), NR1I3 (gene 9970), sequence (Q14994 whole entry, looked up): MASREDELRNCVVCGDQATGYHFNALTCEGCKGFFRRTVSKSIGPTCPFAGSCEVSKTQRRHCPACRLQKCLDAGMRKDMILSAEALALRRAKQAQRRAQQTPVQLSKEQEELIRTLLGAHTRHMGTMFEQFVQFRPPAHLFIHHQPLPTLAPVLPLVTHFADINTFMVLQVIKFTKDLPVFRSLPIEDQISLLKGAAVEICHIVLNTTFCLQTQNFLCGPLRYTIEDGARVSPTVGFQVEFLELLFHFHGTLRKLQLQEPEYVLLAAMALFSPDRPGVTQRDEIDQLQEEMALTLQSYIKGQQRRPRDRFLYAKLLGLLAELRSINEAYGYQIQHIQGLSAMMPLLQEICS
# Procedure, shortened: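 Cell-free TR-FRET binding read 1 h after dosing, antagonist mode; loss of signal versus DMSO baseline. Primary screen in duplicate at a single 25 uM; actives retested in concentration series.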
# [3] = target: bovine Estrogen Receptor (ER), ESR1 (gene 407238) (UniProt P49884); assay: NVS_NR_bER: NovaScreen (NVS) Nuclear Receptor Binding Assay for bovine Estrogen Receptor (ER) (AID 2283345);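 further: actives lower the bound radioligand count which means they displace the ER ligand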
# bovine Estrogen Receptor (ER), ESR1 (gene 407238), sequence (P49884 whole entry, looked up): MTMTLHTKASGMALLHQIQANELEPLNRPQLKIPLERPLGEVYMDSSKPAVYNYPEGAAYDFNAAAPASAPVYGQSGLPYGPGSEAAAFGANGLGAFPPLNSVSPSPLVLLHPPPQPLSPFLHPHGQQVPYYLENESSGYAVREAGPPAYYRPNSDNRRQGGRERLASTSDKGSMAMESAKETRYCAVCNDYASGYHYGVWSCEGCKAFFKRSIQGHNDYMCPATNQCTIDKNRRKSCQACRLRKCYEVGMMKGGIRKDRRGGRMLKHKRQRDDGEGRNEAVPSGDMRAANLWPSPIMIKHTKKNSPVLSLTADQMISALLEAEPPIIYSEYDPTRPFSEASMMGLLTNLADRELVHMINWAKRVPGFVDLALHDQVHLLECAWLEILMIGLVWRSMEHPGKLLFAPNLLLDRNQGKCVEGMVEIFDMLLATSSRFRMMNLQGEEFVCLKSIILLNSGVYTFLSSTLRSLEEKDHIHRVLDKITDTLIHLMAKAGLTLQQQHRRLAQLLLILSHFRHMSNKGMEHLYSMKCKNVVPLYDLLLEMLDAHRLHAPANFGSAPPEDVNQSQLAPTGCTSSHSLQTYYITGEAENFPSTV
# Procedure, shortened: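 Displacement of a radioligand from estrogen receptor in bovine uterine membrane preparations; scintillation signal taken at 18 hours, DMSO as baseline. Single-concentration duplicates (25 uM) preceded concentration-response follow-up of actives.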
# [4] = target: Estrogen receptor (Homo sapiens) (UniProt P03372); assay: OT_ER_ERaERa_1440: Odyssey Thera (OT) 24-hour HEK293T Protein-Complementation Assay for Estrogen Receptor-alpha/-alpha Homodimer (AID 2283349);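 further: hits raise fluorescence above DMSO for agonists and antagonists alike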
# Estrogen receptor (Homo sapiens), sequence (P03372 whole entry, looked up, the tested form may be a part): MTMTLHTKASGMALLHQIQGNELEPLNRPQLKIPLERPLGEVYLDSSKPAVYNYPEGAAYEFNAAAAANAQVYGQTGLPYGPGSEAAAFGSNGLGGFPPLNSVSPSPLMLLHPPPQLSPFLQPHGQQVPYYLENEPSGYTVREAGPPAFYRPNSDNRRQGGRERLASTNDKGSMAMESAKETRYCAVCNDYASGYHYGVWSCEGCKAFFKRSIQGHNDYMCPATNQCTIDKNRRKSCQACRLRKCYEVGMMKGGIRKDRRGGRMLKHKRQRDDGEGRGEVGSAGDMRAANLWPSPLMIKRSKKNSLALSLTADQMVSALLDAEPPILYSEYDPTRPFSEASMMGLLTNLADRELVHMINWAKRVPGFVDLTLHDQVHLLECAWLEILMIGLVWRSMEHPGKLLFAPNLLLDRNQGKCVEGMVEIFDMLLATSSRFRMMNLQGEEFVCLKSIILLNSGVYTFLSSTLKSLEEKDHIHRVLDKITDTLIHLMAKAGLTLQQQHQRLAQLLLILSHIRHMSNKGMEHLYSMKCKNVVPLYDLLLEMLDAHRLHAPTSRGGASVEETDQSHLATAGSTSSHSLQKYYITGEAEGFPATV
# Procedure, shortened: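 HEK293T cells stably expressing the human ER alpha ligand-binding domain (aa 310-547) as a homodimer PCA were dosed for 24 hours. Fluorescence intensity was read by laser scanning cytometry, and gain of signal was fitted relative to DMSO vehicle.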
# [5] = target: Estrogen receptor (Homo sapiens) (UniProt P03372); assay: OT_ER_ERaERa_0480: Odyssey Thera (OT) 8-hour HEK293T Protein-Complementation Assay for Estrogen Receptor-alpha/-alpha Homodimer (AID 2283351);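 further: rise in fluorescence from reassembled reporter fragments on ERα LBD homodimer in nucleus or whole cell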
# Procedure, shortened: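 HEK293T cells stably expressing the human ERα ligand-binding domain (aa 310-547) as a homodimer PCA were dosed with compound for 8 h. Gain of fluorescence intensity versus DMSO vehicle was read by laser scanning cytometry.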
# [6] = target: Estrogen receptor (Homo sapiens) + Estrogen receptor beta (Homo sapiens) (UniProt P03372+Q92731); assay: OT_ER_ERaERb_1440: Odyssey Thera (OT) 24-hour HEK293T Protein-Complementation Assay for Estrogen Receptor-alpha/-beta Homodimer (AID 2283356);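 further: heteromer of ER alpha and ER beta binding domains; hits raise reporter fluorescence and both agonists and antagonists give an increase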
# Estrogen receptor (Homo sapiens) + Estrogen receptor beta (Homo sapiens), sequence (P03372 whole entry, looked up, the tested form may be a part): as above
# Estrogen receptor (Homo sapiens) + Estrogen receptor beta (Homo sapiens), sequence (Q92731 whole entry, looked up, the tested form may be a part): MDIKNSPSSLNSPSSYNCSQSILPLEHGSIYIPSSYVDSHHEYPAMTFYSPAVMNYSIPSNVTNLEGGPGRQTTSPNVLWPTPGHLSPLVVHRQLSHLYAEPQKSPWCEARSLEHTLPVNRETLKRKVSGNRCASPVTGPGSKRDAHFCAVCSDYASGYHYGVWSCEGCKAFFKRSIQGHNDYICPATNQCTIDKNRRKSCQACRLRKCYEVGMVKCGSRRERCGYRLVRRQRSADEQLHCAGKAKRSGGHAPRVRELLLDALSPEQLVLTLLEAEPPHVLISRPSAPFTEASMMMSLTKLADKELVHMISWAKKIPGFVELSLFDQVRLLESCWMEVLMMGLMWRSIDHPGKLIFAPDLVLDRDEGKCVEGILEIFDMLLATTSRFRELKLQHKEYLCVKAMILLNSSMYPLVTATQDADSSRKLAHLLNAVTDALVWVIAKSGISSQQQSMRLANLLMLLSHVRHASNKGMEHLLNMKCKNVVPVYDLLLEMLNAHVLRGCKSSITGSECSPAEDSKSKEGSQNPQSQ
# Procedure, shortened: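 Stable HEK293T PCA line, ERα LBD 310-547 + ERβ LBD 263-489 fused to reporter fragments; 24 h treatment; fluorescence read by laser scanning cytometry; positive fitting direction relative to DMSO.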
# [7] = target: Estrogen receptor beta (Homo sapiens) (UniProt Q92731); assay: OT_ER_ERbERb_0480: Odyssey Thera (OT) 8-hour HEK293T Protein-Complementation Assay for Estrogen Receptor-beta/-beta Homodimer (AID 2283357);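 further: active means signal gain over DMSO baseline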
# Estrogen receptor beta (Homo sapiens), sequence (Q92731 whole entry, looked up, the tested form may be a part): as above
# Procedure, shortened: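 Fluorescence intensity, nuclear for agonists and nuclear plus cytoplasmic for antagonists, was quantified by laser scanning cytometry versus vehicle after 8 h treatment. The cells were HEK293T stably carrying ER beta LBD fragment-complementation partners.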
# [8] = target: Retinoic acid receptor alpha (Homo sapiens) (UniProt P10276); assay: NVS_NR_hRAR_Antagonist: NovaScreen (NVS) Nuclear Receptor Binding Assay for human Retinoic Acid Alpha Receptor Antagonism (RAR) (AID 2283358)
# Procedure, shortened: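 Cell-free TR-FRET binding assay with extracted human RARalpha in antagonist mode, read 2 h after dosing. Loss of signal was fitted relative to DMSO; the primary screen used 25 uM in duplicate, with concentration series on follow-up.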
# [9] = target: Androgen Receptor/SRC-1 Co-activator, AR (gene 367) (UniProt P10275); assay: OT_AR_ARSRC1_0960: Odyssey Thera (OT) 16-hour HEK293T Protein-Complementation Assay for Androgen Receptor/SRC-1 Co-activator (AID 2283353);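 further: actives raise the signal above DMSO so potency reflects increased AR and SRC-1 complex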
# Androgen Receptor/SRC-1 Co-activator, AR (gene 367), sequence (P10275 whole entry, looked up, the tested form may be a part): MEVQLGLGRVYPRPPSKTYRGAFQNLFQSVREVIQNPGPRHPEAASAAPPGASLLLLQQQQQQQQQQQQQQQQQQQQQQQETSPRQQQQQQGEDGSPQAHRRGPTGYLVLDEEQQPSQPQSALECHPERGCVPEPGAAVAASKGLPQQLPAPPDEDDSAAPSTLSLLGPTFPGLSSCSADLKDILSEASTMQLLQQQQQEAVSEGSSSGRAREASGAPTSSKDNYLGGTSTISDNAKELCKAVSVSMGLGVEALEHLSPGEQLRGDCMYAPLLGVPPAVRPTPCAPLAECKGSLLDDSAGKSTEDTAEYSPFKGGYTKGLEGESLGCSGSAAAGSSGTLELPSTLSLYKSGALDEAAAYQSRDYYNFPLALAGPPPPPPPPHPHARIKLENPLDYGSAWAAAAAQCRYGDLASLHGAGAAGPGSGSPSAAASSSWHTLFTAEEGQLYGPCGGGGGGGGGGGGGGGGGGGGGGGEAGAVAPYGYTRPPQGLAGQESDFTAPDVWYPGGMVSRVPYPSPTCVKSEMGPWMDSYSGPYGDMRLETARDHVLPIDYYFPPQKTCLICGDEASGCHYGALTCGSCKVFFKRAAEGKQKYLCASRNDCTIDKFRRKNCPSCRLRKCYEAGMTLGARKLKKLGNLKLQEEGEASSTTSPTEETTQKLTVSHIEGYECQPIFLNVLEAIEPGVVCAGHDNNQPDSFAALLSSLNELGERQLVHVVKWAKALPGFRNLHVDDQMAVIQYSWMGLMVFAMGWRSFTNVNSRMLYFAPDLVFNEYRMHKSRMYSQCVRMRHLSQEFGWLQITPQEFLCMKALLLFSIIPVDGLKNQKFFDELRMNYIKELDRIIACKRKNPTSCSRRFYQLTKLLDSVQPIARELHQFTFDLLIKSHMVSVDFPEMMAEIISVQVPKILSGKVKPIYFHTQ
# Procedure, shortened: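 HEK293T cells stably expressing AR and SRC-1 fused to split Venus YFP fragments via (Gly4Ser)2 linkers were dosed for 16 h. Nuclear/cytoplasmic fluorescence ratio at 488 nm, ≥400 cells per image, fitted for gain of signal versus DMSO.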
# NCBI gene 100848466 = assay: NVS_NR_bPR: NovaScreen (NVS) Nuclear Receptor Binding Assay for bovine Progextron Receptor (PR) (AID 2283343);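 on AC50: actives lower bound radioligand signal below DMSO meaning displacement of the label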
# Procedure, shortened: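 Bovine uterine membrane preparation; radioligand displacement read by scintillation counting 18 h after dosing. Primary screen single concentration, 25 uM, in duplicate; actives followed up in concentration series. Signal loss versus DMSO baseline.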
# [10] = target: human Peroxisome Proliferator-activated Receptor alpha (PPARa), PPARA (gene 5465) (UniProt Q07869); assay: NVS_NR_hPPARa: NovaScreen (NVS) Nuclear Receptor Binding Assay for human Peroxisome Proliferator-activated Receptor alpha (PPARa) (AID 2283359);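 further: activity means loss of TR-FRET signal versus DMSO baseline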
# human Peroxisome Proliferator-activated Receptor alpha (PPARa), PPARA (gene 5465), sequence (Q07869 whole entry, looked up): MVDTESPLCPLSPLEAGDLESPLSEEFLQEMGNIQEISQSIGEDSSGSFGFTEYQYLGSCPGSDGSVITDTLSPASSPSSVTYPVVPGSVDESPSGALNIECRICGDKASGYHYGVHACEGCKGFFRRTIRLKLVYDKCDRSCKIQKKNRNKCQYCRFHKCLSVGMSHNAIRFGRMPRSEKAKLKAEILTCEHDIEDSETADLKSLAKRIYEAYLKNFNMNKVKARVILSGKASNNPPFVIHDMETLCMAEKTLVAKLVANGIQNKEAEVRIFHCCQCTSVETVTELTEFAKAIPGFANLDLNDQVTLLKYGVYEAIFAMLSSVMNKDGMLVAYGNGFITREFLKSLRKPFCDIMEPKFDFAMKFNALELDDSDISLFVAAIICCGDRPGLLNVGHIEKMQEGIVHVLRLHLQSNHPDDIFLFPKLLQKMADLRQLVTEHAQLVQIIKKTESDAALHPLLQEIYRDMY
# Procedure, shortened: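 Cell-free TR-FRET binding assay with extracted PPARα protein, read 1 h after dosing. Primary screen in duplicate at 25 uM, with actives retested in concentration series. Loss of signal versus DMSO.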
# [11] = target: human Thyroid Receptor Alpha (TRa), THRA (gene 7067) (UniProt P10827); assay: NVS_NR_hTRa_Antagonist: NovaScreen (NVS) Nuclear Receptor Binding Assay for human Thyroid Receptor Alpha Antagonism (TRa) (AID 2283362);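 further: activity is loss of signal relative to DMSO baseline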
# Procedure, shortened: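 Extracted protein, cell-free; 1 h incubation after dosing; AlphaLISA chemiluminescence binding readout. DMSO = baseline/neg ctrl; signal loss = activity. Primary: duplicate, 25 uM; secondary: conc. series on actives.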
# [12] = target: Bile acid receptor (Homo sapiens) (UniProt Q96RI1); assay: NVS_NR_hFXR_Antagonist: NovaScreen (NVS) Nuclear Receptor Binding Assay for human Farnesoid X Receptor Antagonism (FXR) (AID 2283350)
# Bile acid receptor (Homo sapiens), sequence (Q96RI1 whole entry, looked up): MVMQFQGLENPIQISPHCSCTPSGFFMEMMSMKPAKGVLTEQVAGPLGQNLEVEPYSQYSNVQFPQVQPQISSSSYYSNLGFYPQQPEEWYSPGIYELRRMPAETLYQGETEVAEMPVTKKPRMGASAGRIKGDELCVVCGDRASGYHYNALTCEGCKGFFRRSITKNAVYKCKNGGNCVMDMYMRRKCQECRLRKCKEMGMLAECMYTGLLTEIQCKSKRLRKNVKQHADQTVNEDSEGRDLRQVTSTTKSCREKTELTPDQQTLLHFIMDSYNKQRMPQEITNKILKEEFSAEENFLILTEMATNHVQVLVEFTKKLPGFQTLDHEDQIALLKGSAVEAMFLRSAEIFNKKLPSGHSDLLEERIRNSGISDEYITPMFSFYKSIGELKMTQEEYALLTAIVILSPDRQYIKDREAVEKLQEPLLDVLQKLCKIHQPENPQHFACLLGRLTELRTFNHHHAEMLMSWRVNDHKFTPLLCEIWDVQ
# Procedure, shortened: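 Cell-free TR-FRET ligand-binding read-out on human FXR (NR1H4) in antagonist mode, measured 1 h after dosing. Primary screen in duplicate at 25 uM, actives retested in concentration series; signal loss scored versus DMSO.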
# [13] = target: Glucocorticoid receptor (Homo sapiens) (UniProt P04150); assay: NVS_NR_hGR: NovaScreen (NVS) Nuclear Receptor Binding Assay for human Glucocorticoid Receptor (GR) (AID 2283363);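 on AC50: activity is loss of specific radioligand binding signal relative to DMSO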
# Glucocorticoid receptor (Homo sapiens), sequence (P04150 whole entry, looked up): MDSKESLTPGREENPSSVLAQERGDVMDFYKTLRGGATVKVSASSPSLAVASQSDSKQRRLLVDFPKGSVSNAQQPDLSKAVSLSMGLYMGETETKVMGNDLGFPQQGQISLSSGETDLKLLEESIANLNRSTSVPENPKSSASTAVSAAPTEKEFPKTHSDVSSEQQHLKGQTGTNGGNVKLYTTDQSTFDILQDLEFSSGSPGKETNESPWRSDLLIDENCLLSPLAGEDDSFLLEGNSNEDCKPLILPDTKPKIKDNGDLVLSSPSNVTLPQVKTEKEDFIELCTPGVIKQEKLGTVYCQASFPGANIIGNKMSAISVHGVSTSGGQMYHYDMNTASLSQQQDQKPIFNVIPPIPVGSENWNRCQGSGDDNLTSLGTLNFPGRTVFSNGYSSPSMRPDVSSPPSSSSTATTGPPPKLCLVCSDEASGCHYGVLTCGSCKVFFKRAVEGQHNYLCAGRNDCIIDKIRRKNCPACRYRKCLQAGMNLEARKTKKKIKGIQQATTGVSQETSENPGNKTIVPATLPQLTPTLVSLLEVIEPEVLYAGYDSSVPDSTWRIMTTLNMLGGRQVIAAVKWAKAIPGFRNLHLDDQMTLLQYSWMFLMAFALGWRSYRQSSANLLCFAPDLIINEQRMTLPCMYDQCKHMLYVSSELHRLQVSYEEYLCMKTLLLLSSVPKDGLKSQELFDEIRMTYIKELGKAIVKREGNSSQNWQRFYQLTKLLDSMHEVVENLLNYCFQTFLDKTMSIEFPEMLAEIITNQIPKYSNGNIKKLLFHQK
# Procedure, shortened: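 Cell-free radioligand displacement assay on extracted human GR, read 16 h after dosing by filter-based scintillation counting. Screened in duplicate at 25 uM, then concentration series for actives; loss of signal versus DMSO baseline.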
# [14] = target: chimpanzee Androgen Receptor (AR), AR (gene 747460) (UniProt O97775); assay: NVS_NR_cAR: NovaScreen (NVS) Nuclear Receptor Binding Assay for chimpanzee Androgen Receptor (AR) (AID 2283346);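 further: radioligand displacement from AR measured by scintillation counting in a cell-free assay; a loss of bound radioligand signal versus DMSO counts as binding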
# Procedure, shortened: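 Radioligand binding to chimpanzee AR expressed in Sf9/Sf21 cells, cell-free, measured 72 h after dosing by lysate-based scintillation counting. Loss of signal vs DMSO; initial duplicate screen at 25 uM, actives retested in concentration series.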
# [15] = target: rat Glycine Receptor, Strychnine-sensitive (GlyRStrySens), Glra1 (gene 25674) (UniProt P07727); assay: NVS_LGIC_rGlyRStrySens: NovaScreen (NVS) Ligand-Gated Ion Channel Assay for rat Glycine Receptor, Strychnine-sensitive (GlyRStrySens) (AID 2283341)
# Procedure, shortened: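 Radioligand displacement on rat spinal cord membranes, 1 hr, filter scintillation read-out. Single-concentration duplicate screen at 25 uM; chemicals meeting threshold (e.g., 30% inhibition) rerun in concentration-response up to 50 uM. Loss of binding fitted versus DMSO.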
# [16] = target: Nuclear receptor subfamily 1 group I member 2 (Homo sapiens) (UniProt O75469); assay: NVS_NR_hPXR: NovaScreen (NVS) Nuclear Receptor Binding Assay for human Pregnane X Receptor (PXR) (AID 2283365);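 further: a drop in FRET signal versus DMSO baseline means the compound binds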
# Procedure, shortened: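 Human PXR protein, cell-free; compound added, incubated 2 h, TR-FRET read. Signal decrease vs DMSO = binding. Screened 25 uM duplicate, actives re-run as dilution series.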
compound,measurement,setting,value
CCc1c(C(=O)NN2CCCCC2)nn(-c2ccc(Cl)cc2Cl)c1-c1ccc(Br)cc1,outcome,[1],inactive
same,outcome,[2],inactive
same,outcome,[3],inactive
same,outcome,[4],inactive
same,outcome,[5],inactive
same,outcome,[6],inactive
same,outcome,[7],inactive
same,outcome,[8],inactive
CCCCCCCCCCC,outcome,[2],inactive
same,outcome,[4],inactive
same,outcome,[5],inactive
same,outcome,[9],inactive
same,outcome,[6],inactive
CCOc1ccc2c(c1)C(C)=CC(C)(C)N2,AC50,NCBI gene 100848466,25 µM (active)
same,outcome,[4],inactive
same,outcome,[5],inactive
same,outcome,[9],inactive
same,outcome,[10],inactive
same,outcome,[11],inactive
O=[N+]([O-])C(CO)(CO)CO,outcome,NCBI gene 100848466,inactive
same,outcome,[4],inactive
same,outcome,[5],inactive
same,outcome,[6],inactive
CCCCCCCCCCCC(=O)OC,outcome,[2],inactive
same,outcome,[4],inactive
same,outcome,[12],inactive
same,outcome,[5],inactive
same,outcome,[6],inactive
COc1cc(-c2nc(NC(=O)c3cc4cc(C)cc(C)c4n3CC(=O)O)sc2CCC2CCCCC2)c(OC)cc1Cl,AC50,[2],3.54 µM (active)
same,outcome,[3],inactive
same,outcome,[4],inactive
same,outcome,[12],inactive
same,outcome,[5],inactive
same,AC50,[9],10.5 µM (active)
same,outcome,[6],inactive
same,outcome,[7],inactive
same,outcome,[13],inactive
CCCCCCC(=O)OCC,outcome,[3],inactive
same,outcome,[4],inactive
same,outcome,[5],inactive
same,outcome,[6],inactive
same,outcome,[7],inactive
O=C(OCCCCCOC(=O)c1ccccc1)c1ccccc1,outcome,[2],inactive
same,outcome,[4],inactive
same,outcome,[5],inactive
CCCc1cc(=O)[nH]c(=S)[nH]1,AC50,[3],25 µM (active)
same,outcome,[4],inactive
same,outcome,[5],inactive
Cc1cccc(Nc2cc(Cl)nc(SCC(=O)O)n2)c1C,outcome,[3],inactive
same,outcome,[4],inactive
same,outcome,[5],inactive
same,outcome,[9],inactive
same,outcome,[6],inactive
same,outcome,[7],inactive
CNCc1cc(F)ccc1Oc1ccc(Cl)c(Cl)c1,outcome,[3],inactive
same,AC50,[14],16.6 µM (active)
same,outcome,[4],inactive
same,outcome,[5],inactive
same,outcome,[6],inactive
same,outcome,[7],inactive
Cc1ccc(C(C)C)c(O)c1,outcome,[2],inactive
same,outcome,[4],inactive
same,outcome,[5],inactive
same,outcome,[6],inactive
same,AC50,[7],33.9 µM (active)
same,outcome,[10],inactive
Cc1ccc(C)c(O)c1C,outcome,[15],inactive
same,outcome,[4],inactive
same,outcome,[5],inactive
same,outcome,[9],inactive
CCCCC(CC)COC(=O)CC(C(=O)OCC(CC)CCCC)S(=O)(=O)O (stereo unspecified),AC50,NCBI gene 100848466,10.9 µM (active)
same,outcome,[3],inactive
same,AC50,[14],17.7 µM (active)
same,outcome,[4],inactive
same,outcome,[6],inactive
same,AC50,[13],5.89 µM (active)
same,AC50,[16],1.03 µM (active)
Nc1ccccc1N,outcome,[3],inactive
same,outcome,[4],inactive
same,outcome,[5],inactive
same,outcome,[6],inactive
